Screens as filed in PubChem.
These entries were drawn from the full list.
aSyn UTR act: Activators working through SNCA 5'UTR binding (MLPCN); hit rate 7.1% among 300,000; alpha-synuclein 5'UTR reporter, activators screen; activity score, % (tested at 7.5 µM), hits read low; in the data active = activity score below about -60%
Numbers without * were called inactive.

SMILES	aSyn UTR act
O=[N+]([O-])c1cccc(-c2noc(-c3ccco3)n2)c1	-95.8*
Cc1nc(NC(=O)C(C)Oc2cccc(Cl)c2)sc1C(=O)N(C)C (stereo not given)	-65.0*
COc1cc(OC)cc(C(=O)O/N=C(\N)c2ccccn2)c1	-129.6*
CC(=O)c1sc(-c2ccc(F)cc2F)nc1C	-74.8*
COC(=O)c1ccc(-c2noc(CN3C[C@H]4CC[C@H]3C4)n2)cc1	-119.5*
CC(C)NC(=S)N/N=C/c1ccc(N2CCOCC2)cc1	-87.5*
Cn1c(/C=N/Nc2nc3ccccc3[nH]2)nc2ccccc21	-188.2*
Cc1csc(NC(=O)c2nc3nc(C)cc(C)n3n2)n1	-90.0*
S=c1nc(COc2ccccc2)[nH]c2ccccc12	-111.9*
Cc1cc(N2CCCCCC2)nc2ccc(F)cc12	-63.6*
Cc1cc(NC(=O)/C=C/c2ccc(Cl)cc2)no1	-77.7*
COc1c(C(=O)Nc2nnc(C3CC3)s2)csc1Cl	-97.4*
O=c1c2ccccc2cnn1CCOc1cccc(Br)c1	-152.6*
CCOC(=O)c1c(C)nc(-c2ccccc2)nc1NC(=O)CC	-87.3*
CCOC(=O)/C(C#N)=C/c1cc(C)n(-c2ccc(C)cc2)c1C	-129.8*
CC(=O)Nc1ccc(N=Cc2ccc(OCc3ccccc3)cc2)cc1	-129.5*
O=C(N/N=C/c1cccs1)c1n[nH]c2c1CCC2	67.9
CSC1=NC(=O)/C(=C/c2ccc(SC)cc2)S1	-80.7*
Cc1c(C(=O)Nc2ccc3c(c2)CCC3)cccc1[N+](=O)[O-]	-204.0*
Cc1ccc(S(=O)(=O)Nc2cccc(C(=O)NCc3cccnc3)c2)cc1F	-72.6*
COc1cc(SC)ccc1C(=O)Nc1ccc(C)cc1	-141.6*
COc1cccc(NC(=O)c2nnn(CCc3ccccc3)c2N)c1	-126.8*
COc1ccc2c(c1)O/C(=C\c1ccco1)C2=O	-119.5*
Cc1nc(NC(=O)c2ccc(Br)o2)sc1C	-129.4*
c1ccc(C2=NN(c3ccccc3)CC2)cc1	-157.1*
SMILES	aSyn UTR act
CCOc1ccc(-c2ccc(SCC(=O)NCC3CCCO3)nn2)cc1 (stereo not given)	-67.2*
Clc1cccc(Cl)c1/C=C/c1ccn[nH]1	-232.3*
CCOCCCNc1ccc(-c2ccccc2)nn1	-159.0*
C(=C\c1ccccc1)/C=N/Nc1nc2ccccc2[nH]1	-274.8*
CC(=O)N(C)c1ccc(NC(=S)Nc2cccc3ccccc23)cc1	-168.2*
O=C(CSc1cn(Cc2ccccc2)c2ccccc12)Nc1nccs1	-167.8*
O=C(Cc1ccccc1)Nc1ccc(N2CCOCC2)cc1	-72.9*
CCCC(=O)Nc1nc2c(s1)COc1ccccc1-2	-134.3*
O=c1c([N+](=O)[O-])c(N2CCOCC2)c2ccccc2n1Cc1ccccc1	46.4
CCOC(=O)c1cc(C(=O)Nc2cccc(C)c2)nn1C	-120.6*
O=C(Nc1ccc(Cc2ccncc2)cc1)c1ccco1	-74.6*
CCc1nc(-c2cc3ccc(C)cc3[nH]c2=O)no1	-84.3*
COc1ccc(/C=N/Nc2nc3ccccc3s2)cc1O	59.7
Cc1ccc2cc3cc(C(=O)NC4CCCCC4)oc3nc2c1	-152.7*
Cn1c(=N)n(CC(=O)c2ccc(Br)s2)c2ccccc21	-118.0*
O=C1Nc2ccccc2/C1=C/c1cnc(-c2ccccc2)[nH]1	-78.4*
CCc1nc(SCc2ccc(Cl)cc2)n[nH]1	-49.4*
CCCCC(=O)Nc1nc2c(s1)COc1ccccc1-2	-107.0*
Cc1cnc(NC(=O)c2cccs2)s1	-82.3*
O=C(Nc1ccc2ccccc2n1)C1CCCCC1	-144.5*
CC(=O)Nc1nc(-c2ccccc2)ns1	-107.9*
Cc1ccc(NC(=O)CSc2nccn2C)cc1F	-62.0*
NS(=O)(=O)c1ccc(CNc2ccc3ccccc3n2)cc1	-120.1*
Clc1ccc(/C=N/Nc2ncnc3ccccc23)cc1Cl	-317.7*
Cc1nnc(NC(=O)c2cccc(Br)c2)s1	-95.9*
SMILES	aSyn UTR act
Cc1csc(NC(=O)c2nc3nccc(C)n3n2)n1	-147.2*
Cc1nnc(SCC(=O)c2cc(C)n(C3CC3)c2C)s1	-146.5*
CC(=O)c1ccc(Sc2ccc(C(C)=O)cc2)cc1	-63.5*
S=C(NCc1ccccn1)Nc1cccc(Cl)c1	-72.6*
N#Cc1ccccc1NC(=O)CSc1nccn1CCc1ccccc1	-149.4*
NNC(=O)c1ccc(COc2ccc3ccccc3c2)cc1	-75.8*
COc1ccccc1C(=O)O/N=C(\N)c1ccc(Cl)cc1	-263.7*
CC(C)C(=O)Nc1ccc(C(=O)c2ccccc2)cc1	-87.6*
CC1(C)Oc2cc3oc(-c4cc(O)cc(O)c4)cc3cc2CC1O (stereo not given)	97.0
O=C(Nc1cccc(Cl)c1)c1csc(-c2ccccc2)n1	-121.0*
COc1ccc(C(=O)Nc2ccc3ccccc3c2)cc1OC	-175.8*
O=C1/C(=C/c2cccs2)CCC/C1=C\c1cccs1	-124.6*
C=CCn1c(C)cc(C(=O)CSc2n[nH]c(N)n2)c1C	-78.6*
O=C(NCCCc1ccccn1)C1CCC(=O)N(Cc2cccc(F)c2)C1 (stereo not given)	-116.7*
